Screening data deposited in PubChem BioAssay by The Scripps Research Institute Molecular Screening Center.
Sampled rows, rich in hits. Any-hit rate of the full collection: about 5.7%.
AHR activator = AHR activators, primary screen, cell-based, luminescence, luciferase reporter, human | 2.5% of 320,000 active | AHR-responsive luciferase reporter cells | activation, % at 5 µM | Aryl hydrocarbon receptor (Homo sapiens), P35869; in the data active = activation above about 47%
hgDAF-12 ag = H. glycines DAF-12 receptor agonists, primary screen, cell-based, luminescence, HEK293, GAL4 fusion, UAS-luciferase; Nuclear hormone receptor DAF-12 (Heterodera glycines), GAL4 fusion; HEK293 GAL4-hgDAF12 UAS-luciferase reporter, agonist luminescence; normalized to butyrate control; activation, % at 6.8 µM; 1.8% of 370,000 active; AID 687014, 2013;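 active = activation above a cutoff set at the mean of all screened compounds plus 3 SD, cut at about 10% in these data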
hcDAF-12 act = H. contortus DAF-12 nuclear receptor activators, primary screen, cell-based, luminescence, HEK293, lit1-tk-luc reporter; 1.4% of 370,000 active; HEK293 hcDAF-12 lit1-tk-luc reporter; 0% DMSO, 100% Δ7-dafachronic acid; activation, % at 6.8 µM;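 active = activation above the mean of all tested compounds plus 3 SD, cut at about 5.5% in these data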
DAX1 inh-1 = DAX1 (NR0B1) inhibitors on StAR promoter, primary screen, cell-based, luminescence, SF-1 (NR5A1), full-length DAX-1 | 1.1% of 370,000 active | inhibition, % at 6.8 µM | HEK293T StAR-luciferase reporter, SF-1/DAX-1 repression relief;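 active = inhibition above the mean over all tested compounds plus 3 SD, cut at about 3.6% in these data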;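 note: higher inhibition means more luminescence from relief of DAX-1 repression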
ssDAF-12 act = S. stercoralis DAF-12 nuclear receptor activators, primary screen, cell-based, luminescence, HEK293, GRIP1 co-expression, lit1-tk-luc; Nuclear hormone receptor DAF-12 (Strongyloides stercoralis); HEK293 ssDAF-12/GRIP1 lit1-tk-luc reporter; % of 3 µM dafachronic acid response; activation, % at 6.8 µM; 1% of 370,000 active;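 active = activation above the mean over all tested compounds plus 3 SD, cut at about 0.9% in these data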
DAX1 inh-2 = DAX1 (NR0B1) inhibitors, primary screen, cell-based, HEK293, Gal4-DAX1, luciferase luminescence; Nuclear receptor subfamily 0 group B member 1 (Homo sapiens), P51843; HEK293 Gal4-DAX1 luciferase reporter; inhibition, % at 6.75 µM; 0.99% of 340,000 active;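 active = inhibition above the mean over all tested compounds plus 3 SD, cut at about 4.2% in these data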;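 note: inhibition shows as a rise in luminescence from relieved DAX1 repression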
Target sequence (P51843 207-470 limits assumed): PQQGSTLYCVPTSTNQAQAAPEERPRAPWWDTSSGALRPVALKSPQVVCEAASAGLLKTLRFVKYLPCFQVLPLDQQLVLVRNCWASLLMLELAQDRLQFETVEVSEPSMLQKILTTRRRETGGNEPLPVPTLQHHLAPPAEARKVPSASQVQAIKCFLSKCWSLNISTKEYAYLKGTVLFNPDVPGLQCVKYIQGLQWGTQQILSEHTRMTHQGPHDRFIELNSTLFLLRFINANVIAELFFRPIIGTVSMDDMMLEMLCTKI
Numbers stand for hits; n = inactive; x = not tested or not shown.

SMILES	AHR activator	hgDAF-12 ag	hcDAF-12 act	DAX1 inh-1	ssDAF-12 act	DAX1 inh-2
CC(=O)C(C)Oc1ccc2c3c(c(=O)oc2c1)CCCCC3 (configuration not stated)	n	11.1	n	n	n	n
CCOC(=O)c1ccc(NC(=O)CSc2nnc(CNc3ccc(OC)cc3)n2C)cc1	59	n	n	n	n	n
O=c1cc(-c2ccccc2)c2c([nH]1)CCCC2	x	n	5.7	n	n	n
CCCn1c2ccccc2c2nnc(SCC(=O)OC)nc21	n	n	n	n	n	n
CC(CN1CCN(C)CC1)OC(=O)c1ccccc1 (configuration not stated)	n	n	n	n	n	n
O=C(Nc1ccc(C(F)(F)F)cc1)c1ccc2ncsc2c1	n	n	n	n	n	n
Cc1ccc(CN2[C@@H](Cc3ccccc3)C(=O)CS2(=O)=O)cc1	n	n	n	n	n	n
COc1cc2c3c(cccc3c1)C(=O)N(CCN1CCCC1)C2=O	x	n	n	n	n	8.7
Cn1c2ccccc2c2cc(C(=O)NNC(=O)CCl)sc21	62	n	6.2	n	n	n
O=[N+]([O-])c1ccc(-c2cn(-c3ccc(Cl)cc3)c(=S)[nH]2)cc1	n	n	n	n	n	n
CCCNC(=O)c1cc(-c2ccc3c(c2)OCO3)on1	n	10.9	n	n	n	n
CCN(CC1CCCO1)C(=O)c1cc(COc2cc(C)c(Cl)c(C)c2)on1 (configuration not stated)	x	n	n	n	1.5	n
Cc1cc(SCCOc2ccccc2)nc(N)n1	n	n	n	n	n	5.1
Cc1cc(C(=O)COC(=O)C2=COCCO2)c(C)n1-c1ccc2c(c1)OCO2	n	n	n	n	n	n
Cc1cc(NC(=O)C(C)SCC(=O)Nc2nnc(CC(C)C)s2)no1 (configuration not stated)	n	n	n	3.6	n	n
Fc1ccccc1Nc1nc(-c2ccncc2)nc2ccccc12	56	n	n	n	n	n
O=C(NCC1COc2ccccc2O1)C1C2C=CC3(CN(Cc4cccs4)C(=O)C13)O2 (configuration not stated)	n	n	n	n	n	n
COc1cc(/C=C2\SC(=O)N(Cc3ccc(Cl)cc3)C2=O)cc([N+](=O)[O-])c1O	x	n	n	n	n	n
COc1ccc(OC)c(C=Nc2ccccc2-c2nc3ccccc3[nH]2)c1	87	12	n	n	n	n
COc1ccc(OC)c(/C=C/c2nc3ccccc3[nH]c2=O)c1	60	n	n	n	n	n
CCCC(=O)Nc1cccc(NC(=O)c2ccc3c(c2)OCO3)c1	n	n	n	n	n	n
CN(C)c1ccc(C=Cc2ccnc3c(O)cccc23)cc1	x	n	n	n	n	n
CCOc1ccccc1NC(=O)c1sc2ncn(CC(=O)N3CCOCC3)c(=O)c2c1C	55	n	n	n	n	n
CC1CCN(S(=O)(=O)c2ccc3c(c2)c(=O)c(C(=O)NC2CCCC2)cn3C)CC1	n	n	n	n	n	n
O=C(Nc1ccon1)Nc1ccc(F)cc1F	n	n	n	n	n	n
SMILES	AHR activator	hgDAF-12 ag	hcDAF-12 act	DAX1 inh-1	ssDAF-12 act	DAX1 inh-2
c1ccc2c(c1)Cc1cc3ccccc3nc1-2	n	15	17	n	1.2	n
N#Cc1ccccc1CSc1nc2ncc(Br)cc2[nH]1	n	n	n	n	n	n
CCN(C[C@H]1N[C@@](Cc2ccccc2)(C(=O)OC)[C@H]2C(=O)N(Cc3ccccc3)C(=O)[C@@H]12)C(=O)C1CCCCC1	n	n	n	4.2	n	n
CCCCn1nnc(NC(=O)COc2cc(C)ccc2C(C)C)n1	n	n	n	n	n	n
COc1cc(OC)cc(C(=O)Nc2cccnc2)c1	59	n	n	n	n	n
COc1ccc(C(=O)NCCC2=CCCCC2)cc1OC	n	n	n	n	n	n
Cc1[nH]c2ccccc2c1C(=O)CSc1ccccn1	53.4	n	n	n	n	n
CCOC(=O)Cn1c(=O)cc(C)c2ccccc21	n	n	n	n	n	4.5
Cc1[nH]c2ccccc2c1/C=N/NC(=O)c1cccc([N+](=O)[O-])c1	48.1	n	n	n	n	x
CNc1ccc(Br)cc(C(=O)/C=C/c2ccc(Cl)cc2Cl)c1=O	n	n	n	n	n	n
CC(=O)N(CCc1ccccc1)Cc1cc2cc(C)ccc2[nH]c1=O	54	n	n	n	n	n
C=CCn1c2ccccc2c2nnc(SCC(=O)NC(C(=O)OC)C(C)C)nc21 (configuration not stated)	n	n	n	n	n	n
CCN(CC)c1ccc(NC(=O)/C=C\c2ccccc2Cl)cc1	n	n	n	n	n	n
Cc1onc(-c2ccccc2)c1C(=O)N/N=C/c1cn(C)c2ccccc12	n	n	n	n	n	n
CCSc1ccc(-c2ccco2)nn1	n	n	n	n	n	n
Cc1cc(C)n2nc(S(=O)(=O)N(CC(C)C)CC(C)C)nc2n1	n	n	n	n	1.0	n
CCOC(=O)C(=CN=C(N)Nc1nc2ccccc2o1)C(=O)OCC	63	n	n	n	n	n
O=C(COC(=O)c1ccccc1O)NCc1ccc2c(c1)OCO2	n	n	n	n	n	n
O=C(Nc1c(-c2ccccc2)nc2ccccn12)c1ccccc1	n	n	n	n	n	n
O=C(NCCc1cccs1)c1cccs1	n	11	n	n	n	n
Nc1c(C(=O)O)ccc2c1C(=O)c1ccccc1C2=O	n	n	n	n	n	n
CCN(Cc1ccccc1)S(=O)(=O)c1ccc(C(=O)N(CCCN(C)C)c2nc3c(F)cccc3s2)cc1	n	n	5.7	n	n	n
COc1cccc(/C=N/NC(=O)CNC(=O)COc2ccccc2)c1O	n	n	n	n	n	n
